Results as given in PubChem BioAssay (EPA / NIEHS).
Several values for one entry are separate records, joined by “and”; a condition that tells them apart may be missing. Equal entries are not always repeated. Records with an inconclusive call do not appear. Activity calls are given as the source filed them. The calls were made as follows, unless noted: active = hit-call score of the fitted dose curve at least 0.9, where 1 is the maximum; inactive = score below 0.9.

How the values were obtained:
[1] = ATG_NFI_CIS: Attagene CIS-FACTORIAL HepG2 Assay for human Nuclear Factor I (NFI) (AID 2282989); conditions: HepG2 cis-regulatory reporter, NFI response element transcription; actives raise or lower the signal
Procedure, shortened: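 Reporter transcription driven by endogenous transcription factors in HepG2 cells; 24 h treatment. Quantitation by labelled RT-PCR fragments on capillary electrophoresis, gain- or loss-of-signal relative to DMSO.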

[2] = target: Myc proto-oncogene protein (Homo sapiens) (UniProt P01106); experiment: ATG_Myc_CIS: Attagene CIS-FACTORIAL HepG2 Assay for human Myelocytomatosis (Myc) Proto-Oncogene Transcription Factor (AID 2282990); conditions: HepG2, Attagene cis-reporter transcription factor activity; actives raise or lower the signal
Sequence of Myc proto-oncogene protein (Homo sapiens) (P01106 whole entry, looked up): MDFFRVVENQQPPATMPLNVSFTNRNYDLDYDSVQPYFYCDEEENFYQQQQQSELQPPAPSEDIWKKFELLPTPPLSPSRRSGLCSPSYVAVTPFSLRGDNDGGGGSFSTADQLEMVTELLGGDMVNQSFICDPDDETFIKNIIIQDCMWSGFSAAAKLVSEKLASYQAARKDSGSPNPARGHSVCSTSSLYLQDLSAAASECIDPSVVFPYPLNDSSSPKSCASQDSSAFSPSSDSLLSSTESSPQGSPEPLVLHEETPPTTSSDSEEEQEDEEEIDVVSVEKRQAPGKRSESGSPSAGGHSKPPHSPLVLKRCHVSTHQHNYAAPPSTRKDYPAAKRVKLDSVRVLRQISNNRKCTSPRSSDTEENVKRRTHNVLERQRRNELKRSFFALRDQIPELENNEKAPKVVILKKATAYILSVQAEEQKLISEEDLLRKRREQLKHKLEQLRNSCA
Procedure, shortened: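 HepG2, transient MRTU transfection (cis promoters, endogenous TFs); 24 h dosing; TriZol RNA → oligo(dT) RT → PCR → 6-FAM primer extension → HpaI cut → CE. Bidirectional fit vs DMSO.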

[3] = ATG_NF_kB_CIS: Attagene CIS-FACTORIAL HepG2 Assay for human Nuclear Factor Kappa B (NF-kB) (AID 2282991); conditions: HepG2 Attagene cis-factorial NF-kB reporter mRNA; actives raise or lower the signal
Procedure, shortened: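 HepG2, transient multi-reporter transfection, cis promoter elements (endogenous TFs). 24 h exposure. Total RNA → RT → PCR → 6-FAM label → HpaI → CE. Gain/loss vs DMSO.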

[4] = ATG_NRF2_ARE_CIS: Attagene CIS-FACTORIAL HepG2 Assay for human Nuclear Factor Erythroid 2 Related Factor 2 (NFR2) response to Antioxidant Response Elements (ARE) (AID 2282992); conditions: HepG2 Attagene ARE/NRF2 reporter, transcription factor activity; actives raise or lower the signal;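 as to AC50: reporter mRNA level measured by RT-PCR and capillary electrophoresis fluorescence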
Procedure, shortened: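 HepG2 cells transiently transfected with multiplexed cis-element reporter constructs, 24 h after chemical dosing; reporter mRNA quantified by RT-PCR, fluorescent primer extension, HpaI digestion and capillary electrophoresis. Bidirectional fit relative to DMSO.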

[5] = ATG_Oct_MLP_CIS: Attagene CIS-FACTORIAL HepG2 Assay for human Octamer-Binding Transcription Factor (Oct) (AID 2282993); conditions: HepG2 Attagene cis-factorial Oct reporter, mRNA; actives raise or lower the signal
Procedure, shortened: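 Transfected HepG2 cells, 24 h treatment. Reporter mRNA quantified by RT-PCR–capillary electrophoresis; bidirectional fitting against DMSO.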

[6] = target: Cellular tumor antigen p53 (Homo sapiens) (UniProt P04637); experiment: ATG_p53_CIS: Attagene CIS-FACTORIAL HepG2 Assay for human p53 Transcription Factor (AID 2282994); conditions: HepG2 p53 cis-element reporter, Attagene mRNA; actives raise or lower the signal
Sequence of Cellular tumor antigen p53 (Homo sapiens) (P04637 whole entry, looked up): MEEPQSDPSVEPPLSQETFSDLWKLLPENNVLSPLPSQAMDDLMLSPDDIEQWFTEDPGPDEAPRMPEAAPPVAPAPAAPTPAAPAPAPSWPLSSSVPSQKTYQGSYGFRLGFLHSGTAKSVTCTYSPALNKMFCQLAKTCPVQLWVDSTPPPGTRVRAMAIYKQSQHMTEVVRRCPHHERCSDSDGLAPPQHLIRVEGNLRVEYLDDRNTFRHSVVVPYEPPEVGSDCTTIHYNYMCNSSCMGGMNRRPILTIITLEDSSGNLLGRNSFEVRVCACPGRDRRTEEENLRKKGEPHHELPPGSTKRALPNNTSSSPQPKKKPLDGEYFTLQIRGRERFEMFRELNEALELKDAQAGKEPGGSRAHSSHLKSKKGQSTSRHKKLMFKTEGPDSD
Procedure, shortened: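 HepG2 cells transiently transfected with cis-regulated multiple reporter transcription units, dosed 24 h. Reporter mRNA measured by RT-PCR, 6-FAM primer extension, HpaI digestion and capillary electrophoresis; bidirectional fit relative to DMSO.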

[7] = BSK_3C_TissueFactor: BioMAP Diversity Plus: 3C Assay for Tissue Factor Biomarker Activity (AID 2282997); conditions: BioMAP 3C HUVEC, tissue factor biomarker readout; actives raise or lower the signal
Procedure, shortened: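 Dosing of human umbilical vein endothelial cells preceded a 24 h incubation. Tissue Factor was then read by ELISA, with increases and decreases both scored relative to DMSO controls.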

[8] = BSK_3C_uPAR: BioMAP Diversity Plus: 3C Assay for Urokinase-type plasminogen activator receptor (uPAR) Biomarker Activity (AID 2282998); conditions: BioMAP 3C HUVEC, uPAR biomarker ELISA; actives raise or lower the signal
Procedure, shortened: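 Readout: ELISA for surface uPAR. System: human umbilical vein endothelial primary cells, 24 h after chemical exposure. Analysis: bidirectional fit, DMSO baseline.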

[9] = BSK_3C_VCAM1: BioMAP Diversity Plus: 3C Assay for Vascular cell adhesion molecule 1 (VCAM1) Biomarker Activity (AID 2282999); conditions: BioMAP 3C HUVEC, VCAM1 ELISA, cytokine-stimulated; actives raise or lower the signal
Procedure, shortened: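 Endothelial cells from human umbilical vein are treated with test chemical. At 24 h, VCAM-1 is measured by ELISA, and responses in either direction are fitted relative to DMSO.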

[10] = BSK_4H_Eotaxin3: BioMAP Diversity Plus: 4H Assay for Eotaxin 3 Biomarker Activity (AID 2283000); conditions: primary human endothelial cells (HUVEC); actives raise or lower the signal
Procedure, shortened: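 Human umbilical vein endothelial cells (BSK_4H system) dosed with test chemical; Eotaxin-3 (CCL26) measured by ELISA 24 h after dosing. Bidirectional curve fitting relative to DMSO negative control as baseline.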

[11] = target: human Peroxisome Proliferator-activated Receptor alpha (PPARa), PPARA (gene 5465) (UniProt Q07869); experiment: ATG_PPARa_TRANS: Attagene TRANS-FACTORIAL HepG2 Assay for human Peroxisome Proliferator-activated Receptor alpha (PPARa) (AID 2283001; active = hit-call score of the fitted dose curve at least 0.9, where 1 is the maximum;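 as to AC50: potency for gain of reporter signal over DMSO so agonist or activator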)
Sequence of human Peroxisome Proliferator-activated Receptor alpha (PPARa), PPARA (gene 5465) (Q07869 whole entry, looked up, the tested form may be a part): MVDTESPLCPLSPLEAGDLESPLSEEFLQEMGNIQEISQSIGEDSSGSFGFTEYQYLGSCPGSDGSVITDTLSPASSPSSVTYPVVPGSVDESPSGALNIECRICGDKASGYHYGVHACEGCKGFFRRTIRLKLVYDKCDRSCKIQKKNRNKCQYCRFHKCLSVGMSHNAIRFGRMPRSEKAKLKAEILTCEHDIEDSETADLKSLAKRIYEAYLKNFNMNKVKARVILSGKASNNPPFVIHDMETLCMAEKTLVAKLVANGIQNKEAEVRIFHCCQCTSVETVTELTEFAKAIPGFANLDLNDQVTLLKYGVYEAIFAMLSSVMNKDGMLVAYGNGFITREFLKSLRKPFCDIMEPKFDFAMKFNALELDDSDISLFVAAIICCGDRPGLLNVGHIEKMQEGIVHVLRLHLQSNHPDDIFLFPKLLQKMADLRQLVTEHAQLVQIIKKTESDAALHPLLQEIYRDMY
Procedure, shortened: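 Read-out is fluorescence of reporter cDNA fragments resolved by capillary electrophoresis after RT-PCR. Human HepG2 liver cells carried transfected PPARa-Gal4 chimera and GAL4-UAS reporter units, treated 24 h; activity scored as increase over DMSO.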

[12] = target: human Peroxisome Proliferator-activated Receptor delta (PPARd), PPARD (gene 5467) (UniProt Q03181); experiment: ATG_PPARd_TRANS: Attagene TRANS-FACTORIAL HepG2 Assay for human Peroxisome Proliferator-activated Receptor delta (PPARd) (AID 2283002; active = hit-call score of the fitted dose curve at least 0.9, where 1 is the maximum)
Sequence of human Peroxisome Proliferator-activated Receptor delta (PPARd), PPARD (gene 5467) (Q03181 whole entry, looked up, the tested form may be a part): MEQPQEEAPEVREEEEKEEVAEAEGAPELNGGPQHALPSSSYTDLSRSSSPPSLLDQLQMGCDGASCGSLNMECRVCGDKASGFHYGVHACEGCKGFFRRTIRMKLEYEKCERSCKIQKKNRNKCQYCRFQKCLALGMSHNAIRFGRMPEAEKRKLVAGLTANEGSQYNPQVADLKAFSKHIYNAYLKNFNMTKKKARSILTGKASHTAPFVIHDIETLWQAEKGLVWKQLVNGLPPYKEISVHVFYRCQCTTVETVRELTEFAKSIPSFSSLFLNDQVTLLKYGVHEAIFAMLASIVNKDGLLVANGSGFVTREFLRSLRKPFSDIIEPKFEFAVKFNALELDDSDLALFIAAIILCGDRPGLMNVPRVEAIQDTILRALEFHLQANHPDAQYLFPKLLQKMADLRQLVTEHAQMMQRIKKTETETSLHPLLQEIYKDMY
Procedure, shortened: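 Transient HepG2 transfection (multiple GAL4-UAS RTUs, chimeric receptor-Gal4); 24 h dosing; total RNA → oligo(dT) RT → PCR → 6-FAM primer extension → HpaI cut → CE. Positive direction vs DMSO.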

[13] = read-out: Intercellular Adhesion Molecule 1 (ICAM1), ICAM1 (gene 3383); experiment: BSK_3C_ICAM1: BioMAP Diversity Plus: 3C Assay for Intercellular Adhesion Molecule 1 (ICAM1) Biomarker Activity (AID 2283003); conditions: primary human endothelial cells (HUVEC); actives raise or lower the signal
Procedure, shortened: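 ICAM-1 levels measured by ELISA after HUVEC cultures in the 3C system had been dosed for 24 h. Gain or loss of signal relative to DMSO was fitted in both directions.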

[14] = BSK_3C_Proliferation: Cell Proliferation Assessment in the BioMAP Diversity Plus: 3C Assay (AID 2283006); conditions: primary human endothelial cells (HUVEC);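 as to AC50: potency may reflect either rise or fall in cell number versus DMSO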
Procedure, shortened: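 Read-out is total protein by SRB absorbance at 560 nm, taken as a proxy for relative cell number. Primary human umbilical vein endothelium cultured below confluence was dosed for 48 h, TCA-fixed and SRB-stained; curves were fitted bidirectionally versus DMSO.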

[15] = target: Nuclear receptor subfamily 1 group I member 2 (Homo sapiens) (UniProt O75469); experiment: ATG_PXR_TRANS: Attagene TRANS-FACTORIAL HepG2 Assay for human Pregnane X Receptor (PXR) (AID 2283008; active = hit-call score of the fitted dose curve at least 0.9, where 1 is the maximum)
Sequence of Nuclear receptor subfamily 1 group I member 2 (Homo sapiens) (O75469 whole entry, looked up, the tested form may be a part): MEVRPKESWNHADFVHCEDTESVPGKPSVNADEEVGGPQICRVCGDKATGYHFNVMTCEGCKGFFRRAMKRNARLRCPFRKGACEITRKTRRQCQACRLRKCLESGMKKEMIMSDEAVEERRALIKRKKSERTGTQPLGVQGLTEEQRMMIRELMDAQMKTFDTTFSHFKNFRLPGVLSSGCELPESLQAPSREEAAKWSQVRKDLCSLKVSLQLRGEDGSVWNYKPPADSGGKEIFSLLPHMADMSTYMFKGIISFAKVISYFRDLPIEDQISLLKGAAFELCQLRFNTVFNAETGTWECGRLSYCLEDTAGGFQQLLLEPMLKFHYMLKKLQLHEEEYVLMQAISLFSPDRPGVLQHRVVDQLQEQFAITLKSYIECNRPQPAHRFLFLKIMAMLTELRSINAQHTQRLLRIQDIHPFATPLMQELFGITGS
Procedure, shortened: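 HepG2 cells transiently transfected with GAL4-UAS reporter units and PXR-Gal4 chimera, exposed 24 h. Reporter mRNA quantified by RT-PCR, fluorescent labelling, HpaI digestion and capillary electrophoresis; gain of signal vs DMSO.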

[16] = target: human Retinoic Acid Receptor gamma (RARg), RARG (gene 5916) (UniProt P13631); experiment: ATG_RARg_TRANS: Attagene TRANS-FACTORIAL HepG2 Assay for human Retinoic Acid Receptor gamma (RARg) (AID 2283009; active = hit-call score of the fitted dose curve at least 0.9, where 1 is the maximum;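 as to AC50: AC50 is for reporter induction above DMSO meaning RARg activation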)
Sequence of human Retinoic Acid Receptor gamma (RARg), RARG (gene 5916) (P13631 whole entry, looked up): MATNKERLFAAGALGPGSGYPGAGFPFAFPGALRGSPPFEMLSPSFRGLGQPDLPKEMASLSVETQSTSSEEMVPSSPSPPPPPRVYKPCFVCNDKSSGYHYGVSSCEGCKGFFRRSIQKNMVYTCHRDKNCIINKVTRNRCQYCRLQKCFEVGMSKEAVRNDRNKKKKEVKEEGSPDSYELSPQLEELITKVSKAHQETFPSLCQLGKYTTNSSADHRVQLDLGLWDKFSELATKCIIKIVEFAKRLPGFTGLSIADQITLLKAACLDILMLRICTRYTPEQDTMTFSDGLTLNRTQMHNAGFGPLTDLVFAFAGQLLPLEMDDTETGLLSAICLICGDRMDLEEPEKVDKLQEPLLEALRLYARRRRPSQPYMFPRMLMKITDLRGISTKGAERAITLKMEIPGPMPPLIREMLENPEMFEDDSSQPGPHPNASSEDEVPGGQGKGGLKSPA
Procedure, shortened: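 Transient transfection of HepG2 with multi-reporter constructs, then 24 h chemical treatment. Total RNA isolated, reverse-transcribed, PCR-amplified, fluorescently labelled and resolved by capillary electrophoresis; activity scored as mRNA induction versus DMSO.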

[17] = target: human RAR-related Orphan Receptor gamma (RORg), RORC (gene 6097) (UniProt P51449); experiment: ATG_RORg_TRANS: Attagene TRANS-FACTORIAL HepG2 Assay for human RAR-related Orphan Receptor gamma (RORg) (AID 2283011; active = hit-call score of the fitted dose curve at least 0.9, where 1 is the maximum)
Sequence of human RAR-related Orphan Receptor gamma (RORg), RORC (gene 6097) (P51449 whole entry, looked up, the tested form may be a part): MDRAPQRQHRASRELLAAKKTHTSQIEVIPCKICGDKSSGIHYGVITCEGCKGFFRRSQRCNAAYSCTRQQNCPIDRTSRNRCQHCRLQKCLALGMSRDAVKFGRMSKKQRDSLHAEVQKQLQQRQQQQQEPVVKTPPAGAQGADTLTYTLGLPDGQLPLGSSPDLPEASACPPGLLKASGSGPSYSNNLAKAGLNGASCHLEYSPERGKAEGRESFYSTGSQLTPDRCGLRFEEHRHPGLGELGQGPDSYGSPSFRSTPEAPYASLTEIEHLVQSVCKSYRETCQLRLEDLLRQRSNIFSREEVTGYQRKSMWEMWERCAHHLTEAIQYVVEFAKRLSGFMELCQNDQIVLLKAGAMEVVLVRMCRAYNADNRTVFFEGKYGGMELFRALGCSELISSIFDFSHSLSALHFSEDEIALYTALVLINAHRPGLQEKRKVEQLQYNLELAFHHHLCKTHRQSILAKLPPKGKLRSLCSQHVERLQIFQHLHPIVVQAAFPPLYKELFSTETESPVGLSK
Procedure, shortened: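 Reporter transcripts from a transfected RORg-GAL4 chimera in HepG2 cells were quantified 24 h after dosing by RT-PCR, 6-FAM labelling, HpaI digestion and capillary electrophoresis; increases over DMSO baseline were fitted.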

[18] = target: human Retinoic Acid Receptor beta (RARb), RARB (gene 5915) (UniProt P10826); experiment: ATG_RARb_TRANS: Attagene TRANS-FACTORIAL HepG2 Assay for human Retinoic Acid Receptor beta (AID 2283004; active = hit-call score of the fitted dose curve at least 0.9, where 1 is the maximum)
Sequence of human Retinoic Acid Receptor beta (RARb), RARB (gene 5915) (P10826 whole entry, looked up, the tested form may be a part): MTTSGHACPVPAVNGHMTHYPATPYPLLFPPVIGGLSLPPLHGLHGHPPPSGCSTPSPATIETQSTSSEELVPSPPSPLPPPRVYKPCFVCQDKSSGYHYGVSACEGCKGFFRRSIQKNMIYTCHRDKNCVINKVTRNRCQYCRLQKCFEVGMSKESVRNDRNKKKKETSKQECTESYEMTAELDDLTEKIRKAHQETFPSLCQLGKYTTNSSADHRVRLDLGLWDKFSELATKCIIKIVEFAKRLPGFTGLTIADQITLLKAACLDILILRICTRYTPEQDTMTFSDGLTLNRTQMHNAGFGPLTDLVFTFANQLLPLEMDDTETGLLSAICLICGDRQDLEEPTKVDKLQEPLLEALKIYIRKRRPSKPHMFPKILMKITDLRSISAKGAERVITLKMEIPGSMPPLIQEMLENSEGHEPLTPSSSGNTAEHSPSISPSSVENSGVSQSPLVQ
Procedure, shortened: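 Induction of reporter mRNA from a chimeric RARb-Gal4 construct was measured by RT-PCR, FAM labelling, HpaI digestion and capillary electrophoresis. Measurements followed 24 h compound treatment of transiently transfected human HepG2 liver cells, with DMSO as baseline.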

[19] = target: Retinoic acid receptor alpha (Homo sapiens) (UniProt P10276); experiment: ATG_RARa_TRANS: Attagene TRANS-FACTORIAL HepG2 Assay for human Retinoic Acid Receptor alpha (RARa) (AID 2283005; active = hit-call score of the fitted dose curve at least 0.9, where 1 is the maximum)
Sequence of Retinoic acid receptor alpha (Homo sapiens) (P10276 whole entry, looked up, the tested form may be a part): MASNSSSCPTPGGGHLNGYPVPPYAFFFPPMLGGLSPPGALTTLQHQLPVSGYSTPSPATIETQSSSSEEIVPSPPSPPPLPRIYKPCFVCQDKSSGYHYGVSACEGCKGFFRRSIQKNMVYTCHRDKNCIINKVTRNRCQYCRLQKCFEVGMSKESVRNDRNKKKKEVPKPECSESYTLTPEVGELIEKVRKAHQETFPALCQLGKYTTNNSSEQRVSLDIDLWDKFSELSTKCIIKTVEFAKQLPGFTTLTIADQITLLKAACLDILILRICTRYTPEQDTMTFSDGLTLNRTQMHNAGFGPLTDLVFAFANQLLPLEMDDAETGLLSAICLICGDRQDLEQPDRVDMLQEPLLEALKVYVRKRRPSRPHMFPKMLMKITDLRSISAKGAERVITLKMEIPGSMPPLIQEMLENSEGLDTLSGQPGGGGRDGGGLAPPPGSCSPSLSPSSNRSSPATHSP
Procedure, shortened: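 Reporter transcripts, measured by RT-PCR with fluorescent labeling and capillary electrophoresis after 24 h dosing, reflect activity of an exogenous human RARa–GAL4 fusion in transiently transfected HepG2. Fitted for increase relative to DMSO.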

[20] = target: Peroxisome proliferator-activated receptor gamma (Homo sapiens) (UniProt P37231); experiment: ATG_PPARg_TRANS: Attagene TRANS-FACTORIAL HepG2 Assay for human Peroxisome Proliferator-activated Receptor-gamma (PPARg) (AID 2283007; active = hit-call score of the fitted dose curve at least 0.9, where 1 is the maximum)
Sequence of Peroxisome proliferator-activated receptor gamma (Homo sapiens) (P37231 whole entry, looked up): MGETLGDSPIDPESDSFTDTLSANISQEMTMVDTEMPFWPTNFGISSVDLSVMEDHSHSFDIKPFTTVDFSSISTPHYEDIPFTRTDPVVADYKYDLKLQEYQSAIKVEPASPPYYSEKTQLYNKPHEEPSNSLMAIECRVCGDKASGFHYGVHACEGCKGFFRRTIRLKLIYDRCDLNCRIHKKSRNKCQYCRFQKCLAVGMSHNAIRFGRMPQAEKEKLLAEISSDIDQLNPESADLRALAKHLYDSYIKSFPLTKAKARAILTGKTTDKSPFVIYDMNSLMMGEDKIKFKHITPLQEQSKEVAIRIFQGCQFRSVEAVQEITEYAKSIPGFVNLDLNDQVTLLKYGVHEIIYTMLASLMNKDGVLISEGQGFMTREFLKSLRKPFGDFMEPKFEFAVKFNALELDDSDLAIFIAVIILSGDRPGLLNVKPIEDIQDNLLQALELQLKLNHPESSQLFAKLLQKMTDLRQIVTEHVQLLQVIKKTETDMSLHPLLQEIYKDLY
Procedure, shortened: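 Multiplexed reporter transcription units in HepG2, 24 h dosing, reporter transcripts quantified by fluorescent RT-PCR and capillary electrophoresis. Increase over DMSO scored.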

Measured: AC50

CCc1cc(SCc2sc(-c3ccc(C(F)(F)F)cc3)nc2CN2CCN(c3ccc(OC)cc3)CC2)ccc1OCC(=O)O
inactive: [1] | [2] | [6] | [16] | [17]
active: [3] 20.2 µM | [4] 4.51 µM | [5] 8.42 µM | [7] 12.4 µM | [8] 7.74 µM | [9] 27.7 µM | [10] 10.9 µM | [11] 0.0501 µM | [12] 0.00449 µM | [13] 29.9 µM | [14] 9.19 µM | [15] 4.69 µM

Cn1cnc([N+](=O)[O-])c1Sc1ncnc2nc[nH]c12
active: [4] 29.5 µM | [11] 26.4 µM | [14] 6.59 µM and 2.94 µM and 9.77 µM | [15] 29.8 µM | [16] 26.1 µM
not listed: [17] | [20]
inactive: all other assays above

COC(=O)c1c(Cl)c(Cl)c(C(=O)OC)c(Cl)c1Cl
active: [14] 14.6 µM
not listed: [16] | [18] | [19] | [20]
inactive: all other assays above

CC(C)=CCCC(C)CCO (stereo unspecified)
active: [4] 134 µM | [11] 65.5 µM | [20] 42.6 µM
not listed: [12] | [16] | [17] | [19]
inactive: all other assays above

O=C1CCCCCN1
active: [11] 3.37 µM
not listed: [20]
inactive: all other assays above

CCCCCCCCCCCCCCCO
active: [8] 35.6 µM | [9] 15.4 µM | [10] 36.5 µM | [14] 14.7 µM
not listed: [15] | [16] | [18] | [19]
inactive: all other assays above

O=c1n(CC2CO2)c(=O)n(CC2CO2)c(=O)n1CC1CO1 (stereo unspecified)
inactive: [11] | [12] | [13]
active: [1] 47 µM | [2] 58.4 µM | [3] 31.7 µM | [4] 7.56 µM | [5] 48.5 µM | [6] 24.7 µM | [7] 11.3 µM | [8] 20 µM | [9] 26.3 µM | [10] 23.2 µM | [14] 1.46 µM

CC[C@H]1CC[C@H](NCc2cc3c(cc2OC)[C@H]2C[C@H]2C(=O)N3C)[C@H](c2ccccc2)N1
active: [1] 46.5 µM | [3] 45.2 µM | [5] 64.3 µM | [6] 100 µM | [14] 28.6 µM | [15] 3.94 µM
not listed: [19] | [20]
inactive: all other assays above

CCOC(=O)COc1ccc2c(c1)CC(NCC(O)c1cccc(Cl)c1)CC2 (stereo unspecified)
active: [6] 49.8 µM | [7] 33 µM | [8] 28.5 µM | [9] 27.5 µM | [10] 34.3 µM | [11] 33 µM | [13] 28.4 µM | [14] 15.3 µM
not listed: [19] | [20]
inactive: all other assays above

O=C(OC[C@H]1O[C@@H](OC(=O)c2cc(O)c(O)c(OC(=O)c3cc(O)c(O)c(O)c3)c2)[C@H](OC(=O)c2cc(O)c(O)c(OC(=O)c3cc(O)c(O)c(O)c3)c2)[C@@H](OC(=O)c2cc(O)c(O)c(OC(=O)c3cc(O)c(O)c(O)c3)c2)[C@@H]1OC(=O)c1cc(O)c(O)c(OC(=O)c2cc(O)c(O)c(O)c2)c1)c1cc(O)c(O)c(OC(=O)c2cc(O)c(O)c(O)c2)c1
active: [7] 7.77 µM | [9] 11.2 µM | [10] 8.95 µM | [14] 9.47 µM
not listed: [12] | [20]
inactive: all other assays above

CC[C@H]1OC(=O)[C@H](C)[C@@H](O[C@H]2C[C@@](C)(OC)[C@@H](O)[C@H](C)O2)[C@H](C)[C@@H](O[C@@H]2O[C@H](C)C[C@H](N(C)C)[C@H]2O)[C@](C)(O)C[C@@H](C)C(=O)[C@H](C)[C@@H](O)[C@]1(C)O
not listed: [12] | [16] | [17] | [18] | [20]
inactive: all other assays above

C1N2CN3CN1CN(C2)C3
not listed: [12] | [16] | [17] | [18] | [20]
inactive: all other assays above

COc1ccc(/C=C/S(=O)(=O)NC(=O)c2ccc(C)cc2Cl)cc1
active: [14] 7.08 µM
not listed: [16] | [18] | [19] | [20]
inactive: all other assays above
